These results are taken from PubChem BioAssay (NCATS).

Results filed as inconclusive are left out. Activity calls are given as the source filed them. Calls come from the whole dose curve; as a rule, active = well fitted cell-killing curve with a large enough effect; inconclusive = small, poorly fitted or top-dose-only effect, or effect the other way; inactive = no such curve, though single readings can be large or run the other way.
Potency is the fitted concentration of half-maximal effect.

The assay can be described thus: Quantitative High-Throughput drug screen in 47 multiple myeloma cell lines against the NCATS MIPE library collection: OCIMY1_PLB cell viability assay (AID 1918979). Note: nearly all actives have a fitted effect of over 35% in size. The conditions noted are these: OCI-MY1 myeloma viability, CellTiter-Glo ATP, 48 h; series mostly up to 45.8 µM; viability: at the top concentration. The text has this: PI: Beverly A. Mock Ph.D.
Laboratory of Cancer Biology and Genetics,
Center for Cancer Research, National Cancer Institute,
National Institute of Health, Bethesda, Maryland
Drug resistance and disease progression are common in multiple myeloma (MM) patients, underscoring the need for new therapeutic combinations. […] We hypothesized that effective combinations would reduce MYC expression and enhance p16 activity. […] These preclinical data identify potentially useful drug combinations for evaluation in drug-resistant MM and reveal potential mechanisms of combined drug sensitivity.
Described herein is the primary MIPE qHTS used to cherrypick compounds. Validated compounds were then further tested for potential synergistic activiy.
[1] Peat TJ, Gaikwad SM, Dubois W, Gyabaah-Kessie N, Zhang S, Gorjifard S, Phyo Z, Andres M, Hughitt VK, Simpson RM, Miller MA, Girvin AT, Taylor A, Williams D, D'Antonio N, Zhang Y, Rajagopalan A, Flietner E, Wilson K, Zhang X, Shinn P, Klumpp-Thomas C, McKnight C, Itkin Z, Chen L, Kazandijian D, Zhang J, Michalowski AM, Simmons JK, Keats J, Thomas CJ, Mock BA. Drug combinations identified by high-throughput screening promote cell cycle transition and upregulate Smad pathways in myeloma. Cancer Lett. 2023 Aug 1;568:216284. doi: 10.1016/j.canlet.2023.216284. Epub 2023 Jun 24. PMID: 37356470; PMCID: PMC10408729.
SEQUENCE No. (e.g., 1, 2, 3, etc.); […] (e.g., Cells, Incubation, Reagent, etc.); VALUE and DESCRIPTION.
1; Cells; 5 uL; white, solid bottom 1536-well Greiner assay plate.
2; Compounds; 23 nL; Kalypsis pin tool (Wako USA) equipped with a 1536-well pin head to transfer to the assay plates.
3; Incubation; 48 hours; 37C incubation.
4; Reagent;5uL; CellTiter Glo (Promega).
5; Detector; 425V; Luminescence; Viewlux PerkinElmer.
NOTES (numbers refer to Sequence numbers above)
1. The cell-based screening methods employed in this study were like those previously published. Briefly, the corresponding myeloma cell lines were screened in 1,536-well plates with 500 cells, 5-uL per well for inhibition of cell viability (assessed by measuring ATP levels with CellTiterGlo).
2. NCATS MIPE 4.0 library of approved and investigational drugs were added using the Kalypsis pin tool. Wells treated with DMSO only for 100% viability and media only for 0% viability were used as controls.
3. The assay plates were covered and incubated for 48 hours in a 37C, 5% CO2 incubator with controlled humidity.
4. After 48 hours, CellTilter-GloTM luminescent substrate mix (Promega) reagent was added to the assay plate and plates we incubated for 5 min at room temperature.
5. Signal was measured as median relative luminescence units on a ViewLux (PerkinElmer) multiplate reader.
[1] Heske CM, Davis MI, Baumgart JT, Wilson K, Gormally MV, Chen L, Zhang X, Ceribelli M, Duveau DY, Guha R, Ferrer M, Arnaldez FI, Ji J, Tran HL, Zhang Y, Mendoza A, Helman LJ, Thomas CJ. Matrix Screen Identifies Synergistic Combination of PARP Inhibitors and Nicotinamide Phosphoribosyltransferase (NAMPT) Inhibitors in Ewing Sarcoma. Clin Cancer Res. 2017 Dec 1;23(23):7301-7311. doi: 10.1158/1078-0432.CCR-17-1121. Epub 2017 Sep 12. PMID: 28899971; PMCID: PMC6636827.
With `N#C[C@H]1C[C@H]2C[C@@H]2N1C(=O)[C@@H](N)C12CC3CC(CC(O)(C3)C1)C2`, the viability – broadly, a read-out of living cells in per cent, often relative to untreated cells – was 101% (inactive).

As for `CC[C@H]1OC(=O)[C@H](C)[C@@H](O[C@H]2C[C@@](C)(OC)[C@@H](O)[C@H](C)O2)[C@H](C)[C@@H](O[C@@H]2O[C@H](C)C[C@H](N(C)C)[C@@H]2O)[C@](C)(O)C[C@@H](C)CN(C)[C@H](C)[C@@H](O)[C@]1(C)O`, the “viability” value is 98.6% (inactive).

For `COc1cc2c(cc1OC)CN(CCc1ccc(NC(=O)c3cc(OC)c(OC)cc3NC(=O)c3cnc4ccccc4c3)cc1)CC2`, the “viability” value is 112% (inactive).

Consider `CC1CCC(C(=O)N(c2cc(C#CC(C)(C)C)sc2C(=O)O)C2CCC(O)CC2)CC1` (stereo not given), for which the “viability” value is 110% (inactive).

Turning to `CCCCCCCCCCCC1=C(O)C(=O)C=C(O)C1=O`, the “viability” value is 78.8% (inactive).

As to `COc1cc2ncnc(Nc3ccc(F)c(Cl)c3)c2cc1OCCCN1CCOCC1`, the Potency is 48.1 µM (active).

Consider `CC(=O)N(C)C1(c2ccccc2)CCN(CCC[C@]2(c3ccc(Cl)c(Cl)c3)CCCN(C(=O)c3ccccc3)C2)CC1`, for which the Potency is 26.4 µM (active).

Consider `CCOC1OC(=O)C[C@H]1NC(=O)[C@@H]1CCCN1C(=O)[C@@H](NC(=O)c1ccc(N)c(Cl)c1)C(C)(C)C` (stereo not given in full), for which the “viability” value was 105% (inactive).

As to `Nc1ncnc2c1ncn2[C@@H]1O[C@H](CO)C[C@@H]1O`, the “viability” value was 100% (inactive).

Consider `NS(=O)(=O)c1cccc2c1C(=O)c1cccc(O)c1C2=O`, for which the Potency was 1.18 µM (active).

With `COC1CCC(N(C(=O)C2CCC(C)CC2)c2cc(C3=CCCCC3)sc2C(=O)O)CC1` (stereo not given), the “viability” value was 116% (inactive).

As for `Cc1ccn(-c2ccc(-c3ncco3)cc2)c(=O)c1-c1ccc2nc(N)ncc2c1`, the “viability” value was 120% (inactive).

Consider `CC[C@@]1(O)C[C@H](O[C@H]2C[C@H](N(C)C)[C@H](O[C@H]3C[C@H](O)[C@H](O[C@H]4CCC(=O)[C@H](C)O4)[C@H](C)O3)[C@H](C)O2)c2c(cc3c(c2O)C(=O)c2c(O)cccc2C3=O)[C@@H]1C(=O)OC`, for which the Potency is 1.66 µM (active).

Regarding `CC1(C)O[C@H]2C[C@@H]3[C@H]4CCC5=CC(=O)C=C[C@]5(C)[C@@]4(F)[C@@H](O)C[C@]3(C)[C@]2(C(=O)CO)O1`, the “viability” value was 122% (inactive).

As for `COc1cc(O)c2c(c1)C(=O)c1cc(C)cc(O)c1C2=O`, the “viability” value is 100% [at 23.2 µM] (inactive).

With `Clc1ccc(C(c2ccc(Cl)cc2)n2cc[n+](CC(OCc3ccc(Cl)cc3Cl)c3ccc(Cl)cc3Cl)c2)cc1` (stereo not given), the Potency was 18.7 µM (active).

Turning to `COc1ccc2cccc(CCNC(C)=O)c2c1`, the “viability” value is 114% (inactive).

Consider `O=C(Nc1cccc(Br)c1)c1cccc(S(=O)(=O)N2CCCCCC2)c1`, for which the Potency was 14.8 µM (active).

`O=C1NC(=O)C(=Cc2cccc(C(F)(F)F)c2)S1`: the “viability” value is 99.9% (inactive).

As for `N#Cc1ccc(NC(=O)Nc2ccccc2Br)c2n[nH]nc12`, the “viability” value is 121% (inactive).

On to `COc1ccc(-c2coc3cc(O)cc(O)c3c2=O)cc1`, for which the “viability” value is 95.7% (inactive).

Take `O=C(O)CCC1CCC(c2cc(F)ccc2F)(S(=O)(=O)c2ccc(Cl)cc2)CC1` (stereo not given): the “viability” value is 116% (inactive).

In the case of `CC1(C)Cc2c(sc(NC(=S)NC(=O)c3ccccc3)c2C(=O)O)CO1`, the “viability” value was 85.8% (inactive).

Consider `CC(=Cc1ccccc1)C=C1SC(=S)N(CC(=O)O)C1=O`, for which the “viability” value was 115% (inactive).

As to `CNC(=O)c1ccccc1Sc1ccc2c(C=Cc3ccccn3)n[nH]c2c1`, the “viability” value was 93.7% (inactive).

Take `CC(C(=O)O)c1ccc(-c2ccccc2)c(F)c1` (stereo not given): the “viability” value is 101% (inactive).

In the case of `O=C(NOCC(O)CO)c1cc(Br)c(F)c(F)c1Nc1ccc(I)cc1F` (stereo not given), the “viability” value was 63.4% (inactive).

Turning to `CC(C)(C)Cn1c(N)nc2ccc(-c3[nH]c(C(C)(C)C)nc3-c3ccc(F)cc3)nc21`, the Potency was 16.6 µM (active).

With `COCCCCC(=NOCCN)c1ccc(C(F)(F)F)cc1`, the “viability” value was 92.2% (inactive).

In the case of `COc1ccc(C2Sc3ccccc3N(CCN(C)C)C(=O)C2OC(C)=O)cc1` (stereo not given), the “viability” value is 109% (inactive).

In the case of `O=C(NCc1ccccc1)c1csc(Nc2ccncn2)n1`, the Potency is 20.9 µM (active).

As for `CN(C)c1cc(NC(=O)CNC(C)(C)C)c(O)c2c1C[C@@H]1C[C@H]3[C@H](N(C)C)C(=O)C(C(N)=O)=C(O)[C@@]3(O)C(=O)C1=C2O`, the “viability” value was 104% (inactive).

`CC(C)(C(=O)NCC(F)(F)C(F)(F)F)C(=O)N[C@@H]1C(=O)Nc2ccccc2-c2ccccc21`: the “viability” value is 92.5% (inactive).

In the case of `c1cc(-c2sc(-c3ccncc3)c(-c3ccncc3)c2-c2ccncc2)ccn1`, the “viability” value was 114% (inactive).

Consider `COc1cc(N2CCC(N3CCN(C)CC3)CC2)ccc1Nc1ncc(Cl)c(Nc2ccccc2S(=O)(=O)C(C)C)n1`, for which the “viability” value is 54% (inactive).

Consider `CC=CC(=O)N(CC)c1ccccc1C`, for which the “viability” value was 113% (inactive).

In the case of `CC(C)(C)C(=O)Oc1ccc2c(c1)nc(NC(=O)c1cccc([N+](=O)[O-])c1)n2CCCO`, the “viability” value was 86.9% (inactive).

Consider `COc1ccc(-c2coc3cc(O)ccc3c2=O)cc1`, for which the “viability” value is 107% (inactive).

`O=C(Nc1c(Cl)cncc1Cl)c1ccc(OC(F)F)c(OCC2CC2)c1`: the Potency was 0.0012 µM (active).

Turning to `O=C1c2ccccc2-[n+]2ccc3c([nH]c4ccccc43)c21`, the Potency is 3.72 µM (active).
